From PubChem BioAssay (NCI)
“And” between values parts separate entries of the source, which are not always exact repeats. Identical values can stand only once. This is part of a sample that, as a whole, favours compounds with a hit. Of some 83,000 tested, about 20% had one in any assay.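 Results are percent growth after 48 hours of single-concentration exposure. 100 means growth as in untreated cells, lower positive values show inhibition; negative values down to -100 show cell death.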 The source made the active and inactive calls. Rule for the calls: active = growth percent below 10; inactive = the rest.

Experiments:
UACC-62 melanoma = assay: NCI-60 one-dose screen, 48 h (100 = growth as untreated, 0 = no growth, -100 = all killed); conditions: 10 µM unless noted
TK-10 renal = assay: as above; conditions: 10 µM unless noted

SMILES | growth (UACC-62 melanoma) | growth (TK-10 renal)
CCOC(=O)CCC(NC(=O)c1ccc(OCc2nc3cc(C(F)(F)F)ccc3nc2-c2ccccc2)cc1)C(=O)OCC (stereo unspecified) | 49.5% [100 µM] (inactive) and 4.13% [100 µM] (active) | 84.3% [100 µM] (inactive) and 14.7% [100 µM] (inactive)
CCCCCCCCCCCCCC1=C(O)C(=O)C(CC2=C(O)C(=O)C(CCCCCCCCCCCCC)=C(O)C2=O)=C(O)C1=O | 9.52% [100 µM] (active) and -61.7% [100 µM] (active) | 33% [100 µM] (inactive) and -1.5% [100 µM] (active)
N#Cc1cnn2c1n[n+]([O-])c1ccc(Cl)cc12 | -91.7% [100 µM] (active) and -100% [100 µM] (active) | 98.1% [100 µM] (inactive) and -100% [100 µM] (active)
Oc1ccccc1-c1n[nH]c(-c2ccccc2O)n1 | 45.8% [100 µM] (inactive) and 4.35% [100 µM] (active) | 46.3% [100 µM] (inactive) and 4.42% [100 µM] (active)
C=C1C(=O)OC2C1CC(O)/C(C)=C\CCC1(C)OC21 (stereo unspecified) | 68.9% [100 µM] (inactive) and -86% [100 µM] (active) | 76.7% [100 µM] (inactive) and -65% [100 µM] (active)
O=C1C=C(Nc2ccc(S(=O)(=O)Nc3nccs3)cc2)c2ccccc2C1=O | -46.1% [100 µM] (active) and -88.9% [100 µM] (active) | 171% [100 µM] (inactive) and -86% [100 µM] (active)
C[C@]12CC[C@@H]3c4cc(Br)c(O)c(Br)c4CC[C@H]3[C@@H]1CC(Br)C2=O (stereo partly specified) | -79.5% [100 µM] (active) and -97.9% [100 µM] (active) | -93.2% [100 µM] (active) and -97.6% [100 µM] (active)
NC(=O)c1[nH]cnc1/N=N/SCC(N)C(=O)O (stereo unspecified) | 6.63% [100 µM] (active) and 4.02% [100 µM] (active) | 9.64% [100 µM] (active) and 8.09% [100 µM] (active)
O=c1c2ncn(C3CCCCO3)c2n(-c2ccccc2)c(=S)n1-c1ccccc1 (stereo unspecified) | 18.7% [100 µM] (inactive) and 4.84% [100 µM] (active) | 20.1% [100 µM] (inactive) and 23.9% [100 µM] (inactive)
CC(C)=CCC/C(C)=C/CC/C(C)=C/CSc1ccc(Cl)cc1C(=O)O | -72.3% [100 µM] (active) and 10.4% [100 µM] (inactive) | -67.3% [100 µM] (active) and 28.4% [100 µM] (inactive)
CC(C)(C)c1cc(C2COC(=O)COCC(=O)OCCOCCOCCO2)cc(C(C)(C)C)c1O (stereo unspecified) | -51.5% [100 µM] (active) and -100% [100 µM] (active) | -74.5% [100 µM] (active) and -100% [100 µM] (active)
O=C(CCc1ccccc1)On1c(-c2ccccc2)nc2ccccc2c1=S | -68.8% [100 µM] (active) and -83.7% [100 µM] (active) | 9.44% [100 µM] (active) and -36.2% [100 µM] (active)
CC(=O)Oc1ccc2ccc(=O)oc2c1OC(C)=O | 24.4% [100 µM] (inactive) and -66.3% [100 µM] (active) | 62.1% [100 µM] (inactive) and 17.8% [100 µM] (inactive)
COc1cc2c(cc1-c1coc3cc(OCC=C(C)C)ccc3c1=O)OCO2 | 0.442% [100 µM] (active) and 1.53% [100 µM] (active) | 5.74% [100 µM] (active) and 19.4% [100 µM] (inactive)
CCCC(=O)Oc1c2ccsc2c(OC(=O)CCC)c2ccsc12 | -75.3% [100 µM] (active) and -100% [100 µM] (active) | -72.5% [100 µM] (active) and -100% [100 µM] (active)
CC12NC(=C(C#N)C#N)C(C#N)=C3NC(N)=C(C#N)C(=C31)Oc1ccccc12 (stereo unspecified) | 7.06% [100 µM] (active) and -61.2% [100 µM] (active) | 22.5% [100 µM] (inactive) and -82.1% [100 µM] (active)
CC(=O)NC(CS/N=N/c1nc[nH]c1C(N)=O)C(=O)O (stereo unspecified) | -5.07% [100 µM] (active) and 0.469% [100 µM] (active) | 7.53% [100 µM] (active) and 4.2% [100 µM] (active)
CC1=CCC2C3(C)CCC2(C(C)C)C1C3 (stereo unspecified) (tested in a mixture with another compound) | 17.4% [100 µM] (inactive) and 0.443% [100 µM] (active) | 17.7% [100 µM] (inactive) and -89.5% [100 µM] (active)
